# Measured values as given in the antibiotic and cytotoxicity screens of Wong et al. (2023).
# Screen size: about 39,000 compounds; about 3,300 (8.5%) were called active. The entries come from a sample that favours actives as a whole.
# Tested on: HepG2
# Assay: cytotoxicity call (relative viability < 0.9)
# Conditions: 10 µM
row,Structure (SMILES),cytotoxicity call
1,CN1C(=O)c2cc(NC(=O)C3CCOCC3)ccc2OC[C@H]2O[C@H](CC(=O)NCc3ccccc3F)CC[C@@H]21,inactive
2,Cc1ccc(S(=O)(=O)Nc2ccc3c(c2)C(=O)N([C@H](C)CO)C[C@H](C)[C@H](CN(C)CC2CCCCC2)OCCCC[C@H](C)O3)cc1,active
3,O=C(Cc1ccncc1)Nc1ccc2c(c1)[C@H]1C[C@H](CC(=O)N3CCc4ccccc4C3)O[C@@H](CO)[C@H]1O2,inactive
4,COc1cccc2c1C(=O)c1c(O)c3c(c(O)c1C2=O)C[C@](O)(C(C)=O)C[C@H]3O[C@H]1C[C@@H](N)[C@@H](O)[C@@H](C)O1,active
5,C[C@@H]1CN([C@H](C)CO)C(=O)c2cc(NC(=O)Nc3cccc4ccccc34)ccc2O[C@@H](C)CCCCO[C@H]1CN(C)S(=O)(=O)c1ccccc1,inactive
6,C[C@@H]1CN([C@@H](C)CO)C(=O)c2cc(NC(=O)Nc3ccc4c(c3)OCO4)ccc2O[C@H]1CN(C)Cc1ccc(C(F)(F)F)cc1,inactive
7,C[C@H](CO)N1C[C@H](C)[C@@H](CN(C)Cc2ccc(C(F)(F)F)cc2)Oc2c(NC(=O)Nc3ccc4c(c3)OCO4)cccc2C1=O,inactive
8,C[C@H](CO)N1C[C@H](C)[C@H](CN(C)Cc2ccc(-c3ccccc3)cc2)Oc2ccc(NC(=O)C3CC3)cc2C1=O,inactive
9,C[C@H](CO)N1C[C@H](C)[C@H](CN(C)C(=O)C2CCCCC2)OCCCC[C@H](C)Oc2ccc(NC(=O)CCC(F)(F)F)cc2C1=O,inactive
10,C[C@@H]1CCCCO[C@H](CN(C)C(=O)Nc2ccc3c(c2)OCO3)[C@H](C)CN([C@@H](C)CO)C(=O)c2cc(NC(=O)c3ccncc3)ccc2O1,inactive
11,COC(=O)[C@@H](N)Cc1ccc(-n2cc(CCC(=O)NO)nn2)cc1,active
12,C=CC[C@@H](CC(=O)N(CCO)Cc1ccccc1)C(=O)N[C@@H](COC(=O)[C@H](CC=C)Cc1ccc(F)cc1)Cc1c[nH]c2ccccc12,active
13,CC(C)N1C[C@H](C)[C@@H](CN(C)Cc2ccc(Cl)cc2)Oc2c(NC(=O)c3ccncc3)cccc2C1=O,inactive
14,CC(C)NC(=O)Nc1ccc2c(c1)C(=O)N(C)[C@H]1CC[C@H](CC(=O)NCc3ccc(F)cc3)O[C@@H]1CO2,inactive
15,O=C(C[C@H]1C[C@H]2c3cc(NC(=O)NC4CCCC4)ccc3O[C@H]2[C@@H](CO)O1)NCc1ccc(Oc2ccccc2)cc1,inactive
16,Cc1cncc2cccc(S(=O)(=O)NCCN(C/C=C/c3ccc(Br)cc3)C/C=C/c3ccc(Br)cc3)c12,inactive
17,CN1CCN(C(=O)C[C@H]2C=C[C@H](NS(=O)(=O)c3cccc(F)c3)[C@@H](CO)O2)CC1,inactive
18,C[C@H](CO)N1C[C@H](C)[C@H](CN(C)Cc2ccc(-c3ccccc3)cc2)Oc2ccc(NC(=O)Nc3ccc(F)cc3)cc2C1=O,inactive
19,C[C@@H]1CN([C@H](C)CO)C(=O)c2cc(NC(=O)Nc3ccc(F)cc3)ccc2O[C@H]1CN(C)C(=O)Nc1ccc(C(F)(F)F)cc1,inactive
20,CCCNC(=O)N1C[C@H](O)COC[C@@H]2O[C@@H](CC(=O)N3CCOCC3)CC[C@H]21,inactive
21,C[C@H](CO)N1C[C@H](C)[C@H](CN(C)Cc2ccc3c(c2)OCO3)OCCCC[C@H](C)Oc2ccc(NC(=O)Nc3ccc(F)cc3)cc2C1=O,inactive

row,Structure (SMILES),cytotoxicity call
1,NS(=O)(=O)OC[C@H]1C[C@@H](Nc2ccnc3cc(-c4cccc(SC(F)(F)F)c4)nn23)[C@H](O)[C@@H]1O,active
2,O=C1c2ccccc2[C@](Cc2ccccc2I)(C(=O)NCCN2CCOCC2)[C@H](c2ccc(CO)cc2)N1C1CCCCC1,active
3,N#CCC(=O)Nc1ccncc1,inactive
4,COc1ccc(NC(=O)Nc2ccc3c(c2)C(=O)N([C@H](C)CO)C[C@H](C)[C@@H](CN(C)Cc2ccc(Oc4ccccc4)cc2)O3)cc1,active
5,Cc1cccc(CO)n1,inactive
6,C[C@@H]1CN([C@@H](C)CO)C(=O)c2cccc(NC(=O)c3cnccn3)c2O[C@@H]1CN(C)C(=O)Nc1ccccc1,inactive
7,O=c1[nH]nc(Br)c(=O)[nH]1,inactive
8,C[C@H](CO)N1C[C@H](C)[C@@H](CN(C)C(=O)Nc2ccc(C(F)(F)F)cc2)Oc2ccc(NC(=O)CCCCCC(=O)Nc3ccccc3N)cc2C1=O,inactive
9,O=C(C[C@@H]1CC[C@@H]2[C@H](COC[C@@H](O)CN2S(=O)(=O)c2ccccc2)O1)NCCN1CCCCC1,inactive
10,O=C(C[C@H]1C=C[C@H](NC(=O)c2ccc(F)cc2)[C@H](CO)O1)NCc1ccncn1,inactive
11,CCOc1ccc(NC(C)=O)cc1,inactive
12,CO[C@@H]1CN(C)C(=O)c2cc(NC(=O)NC(C)C)ccc2OC[C@H](C)N(Cc2ccc(-c3ccccn3)cc2)C[C@H]1C,inactive
13,COc1ccc(NC(=O)Nc2ccc3c(c2)C(=O)N([C@H](C)CO)C[C@H](C)[C@H](CN(C)S(=O)(=O)c2ccc(OC)cc2)OCCCC[C@@H](C)O3)cc1,inactive
14,C[C@@H]1CCCCO[C@@H](CN(C)Cc2ccc3c(c2)OCO3)[C@H](C)CN([C@@H](C)CO)C(=O)c2cc(NS(=O)(=O)c3ccccc3)ccc2O1,inactive
15,COc1ccc(NC(=O)Nc2ccc3c(c2)C(=O)N([C@@H](C)CO)C[C@@H](C)[C@@H](CN(C)Cc2ccc(C(F)(F)F)cc2)OCCCC[C@H](C)O3)cc1,active
16,O=C(C[C@@H]1CC[C@@H]2[C@H](COC[C@@H](O)CN2C(=O)Nc2ccc(Cl)c(Cl)c2)O1)NCc1ccncc1,active
17,C[C@@H]1CN([C@@H](C)CO)S(=O)(=O)c2ccc(C#CCC3CCCC3)cc2O[C@H]1CN(C)C(=O)c1cnccn1,inactive
18,C[C@H](CO)N1C[C@H](C)[C@H](CN(C)C(=O)Cc2ccccc2)OCCCC[C@H](C)Oc2ccc(NC(=O)Nc3cccc4ccccc34)cc2C1=O,inactive
19,Cc1ccc(S[C@]2(C(=O)NCCCN(C)C)CC(=O)N(Cc3ccccc3C(F)(F)F)[C@@H]2c2ccc(CO)cc2)cc1,inactive
20,CN(C)CCC(c1ccc(Br)cc1)c1ccccn1.O=C(O)C=CC(=O)O (centres undefined),active
21,C[C@H](CO)N1C[C@H](C)[C@H](CN(C)S(=O)(=O)c2ccc(C#N)cc2)Oc2ncc(C#Cc3ccc(F)cc3)cc2C1=O,inactive

row,Structure (SMILES),cytotoxicity call
1,O=C1CCC(C(=O)O)CC1,inactive
2,C[C@@H]1CCCCO[C@H](CN(C)Cc2ccc(Cl)c(Cl)c2)[C@@H](C)CN([C@H](C)CO)C(=O)c2cc(NC(=O)CCC(F)(F)F)ccc2O1,inactive
3,C[C@@H]1CCCCO[C@H](CN(C)C(=O)NC2CCCCC2)[C@H](C)CN([C@H](C)CO)C(=O)c2cc(NC(=O)NC3CCCCC3)ccc2O1,active
4,CCCC#Cc1cnc2c(c1)C(=O)N([C@H](C)CO)C[C@H](C)[C@@H](CN(C)S(=O)(=O)c1cn(C)cn1)O2,inactive
5,C[C@@H]1CCCCO[C@@H](CN(C)CC2CC2)[C@@H](C)CN([C@H](C)CO)C(=O)c2cc(NS(C)(=O)=O)ccc2O1,inactive
6,Cc1noc(C)c1NC(=O)Nc1ccc2c(c1)C(=O)N([C@@H](C)CO)C[C@@H](C)[C@H](CN(C)C(=O)Nc1cccc3ccccc13)O2,inactive
7,C[C@H]1CN([C@@H](C)CO)C(=O)c2cccc(NC(=O)c3nc4ccccc4s3)c2O[C@@H]1CN(C)C(=O)Nc1ccc(C(F)(F)F)cc1,inactive
8,C[C@H]1CN([C@@H](C)CO)C(=O)c2cc(NC(=O)Nc3ccc4c(c3)OCO4)ccc2O[C@@H]1CN(C)C(=O)Nc1cccc2ccccc12,inactive
9,C[C@@H]1CN([C@@H](C)CO)C(=O)c2cc(NC(=O)NC3CCCCC3)ccc2O[C@@H](C)CCCCO[C@H]1CN(C)S(=O)(=O)c1cccs1,inactive
10,COc1ccccc1NC(=O)N(C)C[C@H]1Oc2ncc(C#CCN(C)C)cc2C(=O)N([C@H](C)CO)C[C@@H]1C,inactive
11,COc1ccc(NC(=O)N2C[C@H](O)COC[C@@H]3O[C@@H](CC(=O)NCc4ccccc4OC)CC[C@H]32)cc1,inactive
12,COc1ccc(S(=O)(=O)N(C)C[C@@H]2Oc3ccc(NS(=O)(=O)c4cccs4)cc3C(=O)N([C@H](C)CO)C[C@@H]2C)cc1,active
13,C[C@@H]1CN([C@H](C)CO)S(=O)(=O)c2ccc(C#CCC3CCCC3)cc2O[C@@H]1CN(C)C(=O)CN(C)C,inactive
14,C[C@H]1CCCCO[C@@H](CN(C)Cc2ccccc2)[C@@H](C)CN([C@@H](C)CO)C(=O)c2cc(NC(=O)c3ccccc3)ccc2O1,inactive
15,Cc1ccc(F)c(S(=O)(=O)N2[C@@H]3CC[C@@H](C3)[C@H]2c2nc3cccc(OCc4ccc(F)cc4)c3[nH]2)c1,active
16,CC(C)NC(=O)Nc1ccc2c(c1)C(=O)N([C@@H](C)CO)C[C@@H](C)[C@@H](CN(C)Cc1ccc(C(F)(F)F)cc1)OCCCC[C@@H](C)O2,active
17,CC(C)NC(=O)Nc1ccc2c(c1)C(=O)N([C@H](C)CO)C[C@@H](C)[C@H](CN(C)S(=O)(=O)c1cccs1)O2,inactive
18,CNC[C@H]1OCCCC[C@@H](C)Oc2ccc(NS(=O)(=O)c3cn(C)cn3)cc2C(=O)N([C@@H](C)CO)C[C@H]1C,inactive
19,CO[C@H]1CN(C)C(=O)c2ccc(NC(=O)C3CC3)cc2OC[C@@H](C)N(C(=O)C2CCOCC2)C[C@H]1C,inactive
20,C[C@@H]1CN([C@@H](C)CO)C(=O)Cc2cc(NC(=O)Cc3ccccc3)ccc2O[C@@H]1CN(C)Cc1ccc(Cl)c(Cl)c1,active
